Assay results: the supplement of paper PMC6555819

What was measured:
Experiment in all cases: PBM binding z-score (relative to random genomic background probes); higher = stronger binding; sequences stand for … in GC…GCGATTGACAGCGTAGAATGAAGG
[1] = tested on: RARb homodimer (NR concentration 270 nM)
In short: (§1)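 Regression normalization was applied to scanned fluorescence from custom Agilent 4×180K protein-binding microarrays. Before scanning, arrays were incubated 1 h with ligand-free nuclear receptor dimers, and binding was detected with antibodies against each partner (one per run). Binding z-scores use the random background probes as reference.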

[2] = tested on: RARg:RXRa (NR concentration 270 nM, RXRa partner concentration 90 nM)
In short: as §1

[3] = tested on: RARg homodimer (NR concentration 270 nM)
In short: as §1

[4] = tested on: RXRa DBDmut IVT, anti-RXR (DBD mutation: RXRa K156A/R161A, NR concentration 90 nM)
In short: as §1

[5] = tested on: RXRa homodimer (NR concentration 180 nM)
In short: as §1

[6] = tested on: THRa:RXRa (NR concentration 90 nM, RXRa partner concentration 90 nM)
In short: as §1

[7] = tested on: THRa homodimer (NR concentration 90 nM)
In short: as §1

[8] = tested on: VDR homodimer (NR concentration 270 nM)
In short: as §1

Sequence | PBM binding z-score [1] | PBM binding z-score [2] | PBM binding z-score [3] | PBM binding z-score [4] | PBM binding z-score [5] | PBM binding z-score [6] | PBM binding z-score [7] | PBM binding z-score [8]
GCTTGTAAATCAAGGTTAAGAAAGACTAAGCTAA | 0.189 | 0.539 | 0.0583 | 0.137 | 0.942 | 1.5 | -0.456 | -0.374
GGAACAAGGGCAAAGTTGATAGCATCTGTCGACG | 1.5 | 1.92 | 1.83 | 1.5 | 1.27 | 0.979 | -0.125 | 0.766
ATCGAAAGGTCGACGAGGTGAGTATCCACCGTTT | 2.9 | 4.16 | 4.03 | 1.27 | 4.38 | 3.78 | 1.01 | 0.828
TGAGACAGGTGAAGGTAACTCAGGTACGCAGTCG | 0.449 | 0.201 | 0.61 | -1.52 | 0.312 | 1.18 | -0.173 | -0.0182
ATATGTAGGTTATCGAGTCATTCAGTTTGCGCAT | 0.699 | 0.829 | 0.699 | 0.829 | 0.932 | 0.512 | 0.232 | 0.932
CCTGATAGGTCATGGTCAGCTAATCTACAGTATG | 3.69 | 5.08 | 5.2 | 1.57 | 5.33 | 2.46 | 0.212 | 0.195
TCTTGGAGGACACGAAAGGTCAGAGCTCGACATC | 4.63 | 5.1 | 5.47 | 1.26 | 4.25 | 3.89 | 1.31 | 1.48
